High-throughput results as filed in PubChem BioAssay.
Cav3 T inh = blocks human Cav3.2 T-type calcium channel. O95180. Cav3.2-expressing cells, Fluo-4 calcium fluorescence FDSS; hits give low values. B-score at 10 µM. 100,000 tested, 4% active. AID 449739;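 active = single-dose well whose peak fluorescence ratio is a statistical outlier from its plate by either plate-standardised score or position-corrected B-score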
CYP2C9 act = CYP2C9 (human) activation; 96,000 tested, 1.4% active; AID 1024; P11712; activation factor at 5 µM; recombinant CYP2C9, luciferin-H conversion, luminescence; hits give high values; factor 1 = untreated enzyme, 0 = blocked;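 active = activation factor of 2 or more for CYP2C9 at a 5 µM dose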
CYP2C19 inh = blocks human cytochrome P450 2C19; P33261; CYP2C19 Supersomes, luciferin-H EGE luminescence, 30 min; inhibition, % at 5 µM; 96,000 tested, 21% active; AID 778;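 active = CYP2C19 inhibition above a set limit at 5 µM in the primary screen, cut at about 50% in these data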
CYP2C19 activ = activators of human cytochrome P450 2C19. activation factor at 5 µM. P33261. AID 1025. recombinant CYP2C19, luciferin-H EGE luminescence; hits give high values; 0 = fully inhibited enzyme, 1 = untreated enzyme. 96,000 tested, under 10 active;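 active = activation factor of at least 2 at 5 µM in the primary screen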
CYP2C9 inh = inhibitors of human CYP2C9; inhibition, % at 5 µM; 96,000 tested, 20% active; CYP2C9 Supersomes, luciferin-H conversion, luminescence; P11712; AID 777;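 active = blocking of liver enzyme CYP2C9 beyond about 50% at 5 µM, limit read from the data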
Of the large screens only hits and unclear results are named; the others gave an inactive call. In the library only some 27% were active in any assay of this set; here they are far more common.

OC(c1ccc(Cl)cc1Cl)C(Cc1cccnc1)n1cncn1 (configuration not stated)	CYP2C19 inh 86 (no result: Cav3 T inh)
c1ccc(COc2ccc(Oc3nc(N4CCCCC4)nc(N4CCOCC4)n3)nn2)cc1	CYP2C19 inh 88, CYP2C9 inh 59 (no result: Cav3 T inh)
CC(=O)NCCSC(=O)c1ccc(F)cc1	none
NCCCC[C@H]1CNC(=S)N1CC1CCCCC1	none (no result: CYP2C9 act, CYP2C19 inh, CYP2C19 activ, CYP2C9 inh)
Cc1cc(C(=O)Cn2nnc3ccccc3c2=O)c(C)n1Cc1cccs1	Cav3 T inh -3.5, CYP2C19 inh 97, CYP2C9 inh 71
CC1CCCCN1S(=O)(=O)c1ccc(C(=O)Nc2nnc(-c3ccccc3Cl)o2)cc1 (configuration not stated)	none (no result: Cav3 T inh)
CC1CCCCN1C(=O)Cn1cc(/C=C2/C(=O)Nc3ccccc32)c2ccccc21 (configuration not stated)	CYP2C9 inh 57.8
O=c1[nH]c2cc3c(cc2cc1CN(CC1CCCO1)S(=O)(=O)c1ccc(Cl)cc1)OCCO3 (configuration not stated)	none
CCN(CC(=O)NC)S(=O)(=O)c1ccc(Br)cc1	CYP2C19 inh 52
C=CCOC(=O)c1[nH]c2c(c1C)C(=O)CC(c1cc(OC)c(OC)c(OC)c1)C2 (configuration not stated)	CYP2C19 inh 61.4, CYP2C9 inh 87.1
COc1cccc(COCCN2CCN(S(=O)(=O)c3ccc(C)cc3)CCC2=O)c1	none (no result: CYP2C9 act, CYP2C19 inh, CYP2C19 activ, CYP2C9 inh)
O=C(c1ccncc1)c1nccn1-c1ccccn1	CYP2C19 inh 75, CYP2C9 inh 81
CSc1cc(-c2ccccc2)n(Cc2c(Cl)cccc2Cl)c(=O)c1C#N	CYP2C9 inh 75
Nc1ccccc1CNc1nc(NCCO)nc2c1ncn2CCN1CCOCC1	none (no result: CYP2C9 act, CYP2C19 inh, CYP2C19 activ, CYP2C9 inh)
CC(=O)N1C(C(=O)O)CSC1c1ccc(C)cc1 (configuration not stated)	none
Cc1ccc2[nH]c(=O)c(CN(Cc3ccco3)S(=O)(=O)c3c(C)ccc4nsnc34)cc2c1	none
COc1ccc(OC)c(S(=O)(=O)Nc2ccccc2SC)c1	none (no result: CYP2C9 act, CYP2C19 inh, CYP2C19 activ, CYP2C9 inh)
C=CCc1c(C)nc(SC)nc1Nc1ccc(C(C)=O)cc1	CYP2C19 inh 94.5, CYP2C9 inh 97.2
CCC(=O)Nc1ccc(NC(=O)CSc2nnnn2-c2cccnc2)cc1C	none
Cc1nnc(NCCc2ccccc2)[nH]c1=O	none
CN(C)S(=O)(=O)c1ccc(N2CCCC2)c(C(=O)NCc2ccc(Cl)cc2)c1	none
O=C(COc1ccc(Br)cc1)N1CCOCC1	none (no result: CYP2C9 act, CYP2C19 inh, CYP2C19 activ, CYP2C9 inh)
CN1CCN(C(=S)NCCc2ccccc2)CC1	CYP2C19 inh 63.8
O=C(NCc1cccs1)c1csc2c1CCCCC2	CYP2C9 act 2.5
COc1ccc2[nH]c(C(=O)O)c(NS(=O)(=O)c3ccc(OC)c(OC)c3)c2c1	CYP2C9 inh 76
CCOC(=O)CSC1=C(C#N)C(c2ccccc2OC)CC(=O)N1 (configuration not stated)	CYP2C19 inh 64 (no result: Cav3 T inh)
O=C(c1ccc(S(=O)(=O)N2CCOCC2)cc1)N1CCc2ccccc2C1	none
Cc1cccc(-n2c(CNC(=O)c3ccc(S(=O)(=O)N4CCCC4)cc3)n[nH]c2=S)c1	CYP2C19 inh 53
CN(Cc1ccccc1)C(=O)COC(=O)c1cc(-c2ccc(Cl)s2)nc2ccccc12	CYP2C19 inh 56, CYP2C9 inh 88
CCN(CC)c1ccc(-c2nn3c(-c4cccnc4)nnc3s2)cc1	none (no result: Cav3 T inh)
N#Cc1nc(-c2cccs2)oc1NCc1ccccc1Cl	CYP2C9 inh 57 (no result: Cav3 T inh)
Cc1cc(NC(=O)CCC(=O)N(CC(=O)NC2CCCC2)c2cccc(C)c2C)no1	none (no result: CYP2C9 act, CYP2C19 inh, CYP2C19 activ, CYP2C9 inh)
O=c1cc(-c2ccccc2Cl)oc2c(NS(=O)(=O)c3ccccc3OC(F)(F)F)ccc(O)c12	none (no result: CYP2C9 act, CYP2C19 inh, CYP2C19 activ, CYP2C9 inh)
CCOC(=O)C1=C(C)NC(=O)NC1C1CC=CCC1 (configuration not stated)	CYP2C19 inh 51.7
CCCc1cc(N2CCN(C(=O)c3ccco3)CC2)n2c(nc3ccccc32)c1C#N	CYP2C9 inh 76
Cn1c(=O)c2c(nc(N3CCN(c4ccccc4)CC3)n2CCCc2ccccc2)n(C)c1=O	none
CC1(C)NC(=O)N(c2ccccc2Cl)C1(C)NO (configuration not stated)	none
CCc1ccc(OCC(=O)Nc2cc(S(=O)(=O)CC)ccc2O)cc1	CYP2C9 inh 79 (no result: Cav3 T inh)
COc1c2ccc(C(=O)NCc3cc(C(F)(F)F)cc(C(F)(F)F)c3)cc2nn1C	none
